Out of some 1,100 compounds screened, about 210 (19%) were called active. How the calls were made is not given here. These entries were drawn from the full list. Measured potencies and affinities stand elsewhere.

A short description of this assay: host cell cytotoxicity, dose response, cytotoxicity control for SV40 T antigen inhibitor project, selected hits (AID 2102).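 Further: cells exposed to compounds for 72 hours.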 The note with it: Host cell viability cytotoxicity counter-screen; series mostly up to 50 µM. (A counterscreen serves to expose hits that act by an unwanted route or on another target.)
Consider `COc1ccc(NC2CCCN(C(=O)c3c(C)noc3C)C2)cc1` (stereo not given), for which the result was inactive. On to `COc1cc(/C=N/Nc2ccccn2)ccc1O`, for which the outcome was inactive. Consider `Oc1ccc(/C=N/Nc2ccc(Cl)nn2)cc1O`, for which the call was inactive. As to `C=CCNC(=S)NNC(=O)c1cc(O)ccc1O`, the compound was classed as inactive. Consider `CCOc1cc(C(c2c(O)nc(SC)[nH]c2=O)c2c(O)nc(SC)[nH]c2=O)ccc1O`, for which the compound was called inactive. In the case of `COc1ccc(CNc2ccc(N3CCOCC3)cc2)cc1`, the call was inactive. Regarding `CC(=O)N1CCN(c2ccc(NCc3ccc(C)s3)cc2)CC1`, the outcome was inactive. With `Cc1ccc(CNc2ccc(N3CCOCC3)cc2)cc1`, the compound was classed as inactive. On to `CCOc1ccc(NCc2nnc(SCC(=O)Nc3cc(C)on3)n2-c2ccc(OC)cc2)cc1`, for which the compound was classed as inactive. Consider `Cc1cc(C)n(CCc2nc(-c3ccco3)cs2)n1`, for which the compound was classed as inactive. With `Nc1ccc(-c2nc3c(Cl)c(N)ccc3[nH]2)cc1`, the result was inactive.

Consider `Nc1ccc2nc(CCCCCCc3nc4ccc(N)cc4[nH]3)[nH]c2c1`, for which the outcome was inactive.

Regarding `CC(C)C(C(=O)O)N1C(=O)/C(=C/C=C/c2ccco2)SC1=S` (stereo not given), the result was inactive.

For the compound `O=C1NC(=NCc2ccccc2)S/C1=C/c1ccc(O)cc1`, the call was inactive.

For the compound `C/C(=N/NC(=O)CSc1nc2ccccc2n1C)c1ccc(O)cc1`, the call was inactive. As to `COc1ccc(NC2CCCN(C(=O)CCCn3cncn3)C2)cc1` (stereo not given), the call was inactive. Regarding `O=C1NC(=O)/C(=C/c2ccc(O)cc2)S1`, the call was inactive. Turning to `O=C(O)Cc1c[nH]c2cccc(O)c12`, the outcome was inactive.

Turning to `O=C(CCc1ccc(O)c(O)c1)N/N=C/c1cc2c(cc1[N+](=O)[O-])OCO2`, the call was inactive. `COc1ccc(CC(=O)N/N=C(\C)CC(=O)Nc2ccc(N(C)C)cc2)cc1OC`: the outcome was inactive. As for `COc1ccc(/C=N/NC(=O)CCc2n[nH]c(=O)[nH]c2=O)cc1O`, the result was inactive. In the case of `COc1cc(/C=C2\C(=O)NN(c3ccccc3)C2=O)ccc1OCC(N)=O`, the compound was called inactive. Consider `Cc1nnc(Nc2ccc(O)cc2)[nH]c1=O`, for which the outcome was inactive.

Regarding `O=S1(=O)N=C(Nc2ccc(O)cc2)c2ccccc21`, the call was inactive. Regarding `CCOc1cc(/C=N/NC(=O)CCc2n[nH]c(=O)[nH]c2=O)ccc1O`, the result was inactive. With `C=CCn1c(SCC(=O)c2ccc(O)c(O)c2)nnc1-c1cccnc1`, the result was inactive. Take `CCOC(=O)CNc1c(-c2ccc(O)cc2)nc2ccccn12`: the call was inactive. `O=C(Nc1cccc(N2C(=O)C=CC2=O)c1)c1cccs1`: the call was inactive. Next, `COc1cc(/C=N/N=C(\N)c2nonc2N)ccc1O`: “inactive”; `COc1cc(-c2cc(=O)c3c(O)c(OC)c(OC)c(O)c3o2)ccc1O`: “inactive”; `COc1cc(C=C2C(=O)c3ccccc3C2=O)ccc1O`: “inactive”.

In the case of `O=C(CC(=O)N/N=C/c1ccc(O)cc1)N/N=C/c1ccc(O)cc1`, the call was inactive. With `O=C(N/N=C/c1ccc(O)c(O)c1)N/N=C/c1ccc(O)c(O)c1`, the result was inactive.

In the case of `Oc1ccc(Nc2nc(Cl)nc(NCc3ccco3)n2)cc1`, the result was inactive. Take `CCOc1cc(-c2ccc(N)c(OCC)c2)ccc1N`: the compound was classed as inactive. As for `Nc1cc(C(=O)O)ccc1Nc1ccccc1`, the result was inactive. Regarding `Oc1ccc(-c2cn3c(n2)SCC3)cc1O`, the result was inactive. For the compound `COc1cc(/C=C/C(=O)OCC(=O)Nc2ccc(S(N)(=O)=O)cc2)ccc1O`, the compound was called inactive. In the case of `Nc1ccc2nc(CCCO)[nH]c2c1` it was “inactive”. In the case of `COc1cc(C=C(C(C)=O)C(C)=O)ccc1O`, the compound was called inactive. Next, `COc1cc(/C=N/NC(=O)c2cccc([N+](=O)[O-])c2)ccc1O`: “inactive”; `O=c1ccc2cc(O)c(O)cc2o1`: “inactive”; `O=C(Nc1ccc(O)cc1)/C(=C\c1ccncc1)NC(=O)c1ccccc1`: “inactive”. In the case of `Cc1nnc(N/N=C/c2c(O)n(-c3cccc(C(F)(F)F)c3)c(=O)c3ccccc23)[nH]c1=O` it was “inactive”; in that of `COc1ccc(-c2cc(=O)oc3c(O)c(O)ccc23)cc1`, “inactive”; in that of `O=C1CCCC/C1=C\Nc1ccc(O)cc1`, “inactive”. Next, `O=c1cc(CN2CCN(Cc3ccccc3)CC2)c2ccc(O)c(O)c2o1`: “inactive”. `Oc1cnn(-c2ccccc2)c1`: the result was inactive. Next, `Nc1cc(CN2C(=O)c3ccccc3C2=O)cc(Cl)c1O`: “inactive”; `COc1cc(/C=N/Nc2ccnc(=O)[nH]2)ccc1O`: “inactive”; `COc1ccc(NC2CCCN(C(=O)CCn3cccn3)C2)cc1` (stereo not given): “inactive”. Consider `COc1ccc(NC2CCCN(C(=O)c3ccc(OC)cc3OC)C2)cc1` (stereo not given), for which the compound was classed as inactive. In the case of `COc1cc(/C=N/NC(=O)c2c(-c3ccccc3)noc2C)ccc1O`, the outcome was inactive. Take `C/C(CC(=O)Nc1ccc2ccccc2c1)=N\NC(=O)c1ccc(O)c(O)c1`: the compound was classed as inactive. Next, `O=C(Nc1ccc(O)cc1)C1CC=CCC1` (stereo not given): “inactive”. Consider `CC(C)C(=O)c1ccc(O)c(O)c1`, for which the result was inactive. For the compound `Cc1ccc(S(=O)(=O)N2CCN(CC(=O)N/N=C\c3ccc(O)c(O)c3)CC2)cc1`, the compound was classed as inactive. On to `CCCSc1nc(O)c(C(c2ccc(OC)c(O)c2)c2c(O)nc(SCCC)n(C)c2=O)c(=O)n1C`, for which the result was inactive. In the case of `COc1cc(Cn2nnc3ccccc32)ccc1O` it was “inactive”; in that of `Cc1ccc2c(c1C)NC(C(=O)O)C1CC=CC21` (stereo not given), “inactive”; in that of `CC(/C=N/n1c(-c2n[nH]c3c2CCC3)n[nH]c1=S)=C\c1ccco1`, “inactive”.

For the compound `Nc1nc(-c2cccs2)c(NC(=O)c2ccccc2)s1`, the call was inactive. In the case of `O=C1CNC(=S)N1CCc1ccc(O)c(O)c1` it was “inactive”; in that of `N#CC1=C2SCN(Cc3ccco3)CN2C(=O)CC1c1ccc(Cl)cc1` (stereo not given), “inactive”; in that of `O=C(N/N=C/c1ccc(O)c(O)c1)c1cc(-c2ccccc2)nc2ccccc12`, “inactive”. Turning to `Cc1cc(SCC(=O)N/N=C/c2ccc(O)c(O)c2)nc2ccccc12`, the compound was called inactive. Next, `CCn1c(/C=C/c2ccc(O)c(O)c2)nc2ccccc2c1=O`: “inactive”; `O=C(CSc1nc2ccccc2o1)N/N=C/c1ccc(O)c(O)c1`: “inactive”. Next, `O=C1ON=C(c2ccccc2)/C1=C/c1ccc(O)c(O)c1`: “inactive”; `O=C1C=CC(=O)N1c1ccc(O)cc1`: “inactive”.

`Cc1nc(Cl)cc(N/N=C/c2ccc(O)cc2)n1`: the compound was called inactive. On to `CCOc1ccc(N2Nc3n[nH]c(N)c3N2)cc1`, for which the outcome was inactive.

`Cc1c(NC(=O)CN2CCN(c3ccc(O)cc3)CC2)c(=O)n(-c2ccccc2)n1C`: the result was inactive. Next, `O=C1CC(N2CCN(c3ccc(O)cc3)CC2)C(=O)N1Cc1cccs1` (stereo not given): “inactive”; `Cc1nc2ccc(N=NN(C)C)cc2[nH]1`: “inactive”. As to `O=C(Cn1c(=O)oc2ccccc21)Nc1n[nH]c(=S)s1`, the compound was classed as inactive. As for `Cc1cc(C)c2c(CCl)cc(=O)oc2c1`, the outcome was inactive. Next, `CCSS(=O)(=O)c1cccc2cccnc12`: “inactive”; `O=C1/C(=C/c2ccncc2)SC(=S)N1Nc1ccccc1`: “inactive”.

Turning to `CCc1cc2c(Nc3ccc(O)cc3)nc(C)nc2s1`, the compound was classed as inactive. For the compound `CCOC(=O)N1CCN(c2ccc(O)cc2)CC1`, the outcome was inactive. As to `Cc1cc(NC(=O)CN2CCN(c3ccc(O)cc3)CC2)no1`, the compound was classed as inactive.

As to `O=C(C1CC1)N1CCN(c2ccc(O)cc2)CC1`, the result was inactive.

`O=C(c1ccc2ncsc2c1)N1CCN(c2ccc(O)cc2)CC1`: the call was inactive. In the case of `COc1ccc(N2CCN(C(=O)CN(c3ccccc3)S(C)(=O)=O)CC2)cc1` it was “inactive”. For `O=C(CCC(=O)N1CCN(c2ccc(O)cc2)CC1)c1cccs1`, the compound was called inactive.

For the compound `CNC(=O)c1ccc(-c2sc3nc(N4CCOCC4)c4c(c3c2N)CC(C)(C)OC4)o1`, the result was inactive. As for `CN1CC(C(=O)O)Cc2c1ccc1ccccc21` (stereo not given), the call was inactive. For the compound `COc1cc(C(=O)Nc2ccc(O)cc2)ccc1OC(C)=O`, the result was inactive. As for `CN(C)c1ccc(NC(N)=S)cc1`, the call was inactive. As to `COc1cc(/C=N/NC(=O)c2cccc(S(=O)(=O)N3CCCC3)c2)ccc1O`, the compound was called inactive. Take `Cc1nc(-c2ccc(O)c(O)c2)cs1`: the compound was classed as inactive. `Cc1ccc(S(=O)(=O)Nc2nc(C)cc(N/N=C/c3ccc(O)cc3)n2)cc1`: the compound was called inactive. In the case of `CCOc1cc(/C=C2\SC(=O)N=C2N)ccc1O` it was “inactive”. As for `Nc1nc2ccc(N3CCOCC3)cc2s1`, the outcome was inactive. As for `COc1cc(C(=O)Nc2ccc(N(C)C)cc2)cc(OC)c1OC`, the call was inactive.

With `CN(C)c1ccc(Nc2nc(-c3cccnc3)cs2)cc1`, the result was inactive.

Take `Oc1ccc(-c2csc(Nc3ccccn3)n2)cc1O`: the compound was classed as inactive.

In the case of `CC(=O)c1cccc(S(=O)(=O)N2CCCC(c3nc(-c4ccc(C)o4)no3)C2)c1` (stereo not given), the result was inactive. In the case of `Cc1cc(C)nc(SCc2cc(=O)c(OC(=O)c3ccc(S(=O)(=O)N4CCCC4)cc3)co2)n1` it was “inactive”; in that of `CC(C)c1ccc(S(=O)(=O)N2CCN(CCC(=O)Nc3ccc(N(C)C)cc3)CC2)cc1`, “inactive”. As for `Nc1nc(-c2ccco2)cs1`, the result was inactive. Take `Cc1ccsc1/C=N/n1c(-c2cccnc2)n[nH]c1=S`: the result was inactive.

On to `COc1cc(/C=N/NC(=O)c2ccoc2C)cc(OC)c1O`, for which the result was inactive. Next, `O=C(CCN1C(=O)/C(=C\c2ccco2)SC1=S)Nc1ccc(C(=O)O)c(O)c1`: “inactive”; `O=C(CCN1C(=O)/C(=C/c2ccco2)SC1=S)Nc1ccc(C(=O)O)c(O)c1`: “inactive”; `COc1cc(/C=N/NC(=O)CSc2ccccn2)ccc1O`: “inactive”. As for `Cc1ccc(NC(=O)CN2C(=O)N/C(=C\c3cccn3-c3cccc(C(=O)O)c3)C2=O)cc1`, the compound was called inactive. On to `CN(C)c1ccc(N2C(=O)CC(Nc3ccc(N4CCOCC4)cc3)C2=O)cc1` (stereo not given), for which the outcome was inactive. In the case of `Oc1ccc(/C=N/Nc2nccnc2Cl)cc1`, the call was inactive.

Consider `Cc1cc(O)ccc1N/C=C1\CCCC1=O`, for which the call was inactive.

Regarding `O=c1c2c([N+](=O)[O-])cc([N+](=O)[O-])cc2sn1Cc1ccccc1`, the result was inactive. Consider `CC1(C)N([O-])c2cc([N+](=O)[O-])ccc2[N+]1=O`, for which the outcome was inactive. For the compound `Cn1c(SCC(=O)c2ccc(O)c(O)c2)nnc1-c1cccs1`, the call was inactive. `O=c1cc(-c2ccc(Br)cc2)[nH][nH]1`: the call was inactive.

For `O=C(NC(=S)Nc1ccc(O)cc1)c1ccccc1Cl`, the result was inactive.

On to `COc1cc(/C=N/Nc2nc3ccccc3[nH]2)cc(OC)c1O`, for which the outcome was inactive.

With `Nc1ccc2nc(CCCCCCCCc3nc4ccc(N)cc4[nH]3)[nH]c2c1`, the compound was called inactive. On to `Cc1ccnc(-n2sc3ccccc3c2=O)n1`, for which the call was inactive. As for `O=c1c2ccccc2sn1-c1nccs1`, the result was inactive.

(Values after PubChem BioAssay AID2102 (Southern Research Specialized Biocontainment Screening …, 2009).)
